Here are results for 40 molecules from PubChem BioAssay (NCATS).

Inconclusive results are not listed. A call without a number means that no potency is given here. Calls of active or inactive are those of the source. Calls come from the whole dose curve; as a rule, active = well fitted inhibition curve with a large enough effect; inconclusive = small, poorly fitted or top-dose-only effect; inactive = flat fitted curve, though single readings scatter. Peptide text beside a SMILES is read from it.
Potency is the fitted concentration of half-maximal effect.

Chain of Luciferin 4-monooxygenase (Photinus pyralis) (P08659 whole entry, looked up): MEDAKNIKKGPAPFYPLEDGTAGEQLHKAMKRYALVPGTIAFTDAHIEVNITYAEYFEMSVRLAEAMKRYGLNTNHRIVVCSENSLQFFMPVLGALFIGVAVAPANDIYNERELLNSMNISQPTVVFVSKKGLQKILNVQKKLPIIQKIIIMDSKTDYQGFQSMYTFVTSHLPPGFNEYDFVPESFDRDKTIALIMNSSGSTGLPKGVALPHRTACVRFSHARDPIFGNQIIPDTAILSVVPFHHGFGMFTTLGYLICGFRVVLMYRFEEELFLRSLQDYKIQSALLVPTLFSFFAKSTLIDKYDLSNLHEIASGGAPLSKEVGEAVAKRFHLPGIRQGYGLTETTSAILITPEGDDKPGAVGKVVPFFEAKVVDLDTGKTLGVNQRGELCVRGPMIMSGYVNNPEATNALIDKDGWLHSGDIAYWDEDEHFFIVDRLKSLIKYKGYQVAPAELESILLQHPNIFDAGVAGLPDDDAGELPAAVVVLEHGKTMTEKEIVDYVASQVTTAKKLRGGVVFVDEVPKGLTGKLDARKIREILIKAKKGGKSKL

The target of this assay is Luciferin 4-monooxygenase (Photinus pyralis) (UniProt P08659). As to the kind of experiment: Biochemical firefly luciferase enzyme assay for NPC (AID 624030). Note: nearly all actives have a fitted effect of over 70% in size. The conditions noted are these: purified P. pyralis luciferase, luminescence, 5 min; series mostly up to 58.6 µM. The source says:
Charcot-Marie-Tooth-Association [CMTA] National Center for Advancing Translational Sciences [NCATS] Charcot-Marie-Tooth (CMT) disease was first characterized by Jean-Martin Charcot and Pierre Marie in France and, independently, by Howard Henry Tooth in England in 1886. CMT is one of the most common inherited neurological diseases, affecting approximately 1 in 2,500 Americans. […] The most prevalent type of CMT is known as CMT1A and caused by a duplication of the PMP22 gene which leads to over-expression of this protein. PMP22 is a glycosylated intrinsic membrane protein accounting for 2-5% of the myelin protein content, and its over-expression results in demyelination and subsequently axonal loss. A pair of cellular transcription-based assays was developed in the S16 rat Schwann cell lines (Hai, M., et al., 2002) stably transfected with orthogonal reporters - firefly luciferase (Fluc) and beta-lactamase (beta-Lac) - whose expression is driven by an intronic regulatory element of the PMP22 gene (Jones, E.A., et al., 2011) to recapitulate endogenous expression of PMP22. A comprehensive library of approved drugs, the NCGC Pharmaceutical Collection (Huang, R., et al., 2011), was screened in the cross-validating platform of the orthogonal reporter assays to identify drug modulators inhibitory towards PMP22 expression. A set of counter-screens was devised to address non-specific activity of the library. An ATP-dependent CellTiter-Glo assay (developed by Promega Corp) was utilized to control cell viability. In addition, biochemical Fluc enzyme assay was performed to assess direct inhibition of the Fluc enzymatic activity. References Hai, M., Muja, N., DeVries, G.H., Quarles, R.H. and Patel, P.I. Comparative analysis of Schwann cell lines as model systems for myelin gene transcription studies. J Neurosci Res, 2002. 69(4): pp 497-508 Huang, R., Southall, N., Wang, Y., Yasgar A., Shinn P., Jadhav, A. , Nguyen, D.-T. and Austin, C.P., The NCGC pharmaceutical collection: a comprehensive resource of clinically approved drugs enabling repurposing and chemical genomics. Sci Transl Med, 2011. 3(80): p. 80ps16.
Compounds were transferred to the plates in 23nl, and one microliter/well luciferase enzyme-buffer solution (10 nM P. pyralis luciferase and 50 mM Tris Acetate final concentrations) was dispensed yielding a final reaction volume of […]. Luciferase luminescence was measured by a ViewLux plate reader within 5 minutes of enzyme-buffer addition. The % activity was determined by normalizing to the average readings of PTC124 (a positive control) relative to DMSO (0% Activity). The concentration-effect curves were then classified based on curve quality (r2), response magnitude and degree of measured activity.
In the case of `CC1=C(/C=C/C(C)=C/C=C/C(C)=C/CO)C(C)(C)CCC1`, the Potency result was “inactive”.

With `COC(=O)[C@H]1[C@H]2C[C@@H]3c4[nH]c5ccccc5c4CCN3C[C@H]2C[C@@H](OC(=O)c2cc(OC)c(OC)c(OC)c2)[C@@H]1OC`, the Potency entry was “inactive”.

Consider `CC[C@@]1(O)C(=O)OCc2c1cc1n(c2=O)Cc2cc3c([N+](=O)[O-])cccc3nc2-1`, for which the Potency entry is “inactive”.

As to `CCCCCCCCCCCC[n+]1ccc2ccccc2c1`, the Potency result is “inactive”.

Take `CCCC(=O)Nc1ncnc2c1ncn2C1OC2COP(=O)(O)OC2C1OC(=O)CCC` (stereo not given): the Potency result is “inactive”.

Take `CC1(C)S[C@@H]2[C@H](NC(=O)[C@@H](NC(=O)N3CCNC3=O)c3ccccc3)C(=O)N2[C@H]1C(=O)O`: the Potency entry is “inactive”.

On to `CCCC(=O)O[C@]1(C(=O)CCl)[C@H](C)C[C@@H]2[C@H]3CCC4=CC(=O)C=C[C@]4(C)[C@@]3(F)C(=O)C[C@@]21C`, for which the Potency result was “inactive”.

Take `CC1=C(/C=C/C(C)=C/C=C/C(C)=C/C=C/C=C(C)/C=C/C=C(C)/C=C/C2=C(C)CCCC2(C)C)C(C)(C)CCC1`: the Potency result was “inactive”.

`C[C@]12CCC(=O)C=C1CC[C@@H]1[C@@H]2[C@@H](O)C[C@@]2(C)[C@H]1CC[C@]2(O)C(=O)COP(=O)(O)O`: the Potency result was “inactive”.

As to `CC(C)(C)NC(=O)[C@@H]1C[C@@H]2CCCC[C@@H]2CN1C[C@@H](O)[C@H](Cc1ccccc1)NC(=O)[C@H](CC(N)=O)NC(=O)c1ccc2ccccc2n1`, the Potency result is “inactive”.

As to `CC[N+](C)(C)Cc1ccccc1Br`, the Potency entry is “inactive”.

`CCCCCCCCCCCCCCCCCCOP(=O)([O-])OC1CC[N+](C)(C)CC1`: the Potency result was “inactive”.

For `C#C[C@]1(O)CC[C@H]2[C@@H]3CCC4=CCCC[C@@H]4[C@H]3C(=C)C[C@@]21CC`, the Potency result is “inactive”.

In the case of `CCCCC(=O)O[C@]1(C(=O)CO)[C@H](C)C[C@H]2[C@@H]3CCC4=CC(=O)C=C[C@]4(C)[C@@]3(F)[C@@H](O)C[C@@]21C`, the Potency result is “inactive”.

Take `CCOC(C)=O`: the Potency entry was “inactive”.

In the case of `O=S(=O)(O)c1cc(O)c2c(N=Nc3ccc(Nc4ccccc4)c4c(S(=O)(=O)O)cccc34)cc(S(=O)(=O)O)cc2c1`, the Potency was 32.2 µM (active).

Consider `CO[C@H](C(=O)[C@@H](O)[C@@H](C)O)C1Cc2cc3cc(O[C@H]4C[C@@H](O[C@H]5C[C@@H](O)[C@H](O)[C@@H](C)O5)[C@@H](O)[C@@H](C)O4)c(C)c(O)c3c(O)c2C(=O)[C@H]1O[C@H]1C[C@@H](O[C@H]2C[C@@H](O[C@H]3C[C@](C)(O)[C@H](O)[C@@H](C)O3)[C@H](O)[C@@H](C)O2)[C@H](O)[C@@H](C)O1` (stereo not given in full), for which the Potency result was “inactive”.

For `CN(C)CCCN1c2ccccc2C(C)(C)c2ccccc21`, the Potency result was “inactive”.

For `Cc1c(C)c2c(c(C)c1O)CC[C@@](C)(CCC[C@@H](C)CCC[C@@H](C)CCCC(C)C)O2`, the Potency result is “inactive”.

For the molecule `COC(=O)C1=C(C#N)NC(C)=C(C(=O)OC(C)C)C1c1cccc([N+](=O)[O-])c1` (stereo not given), the Potency entry was “inactive”.

On to `CC(C(=O)O)c1ccc(N2Cc3ccccc3C2=O)cc1` (stereo not given), for which the Potency was 0.181 µM (active).

On to `CCN(CC)CCOc1ccc(-c2nc3cc(Cl)ccc3s2)cc1`, for which the Potency was 6.42 µM (active).

On to `CC1=C(/C=C/C(C)=C/C=C/C(C)=C/C=C/C=C(C)/C=C/C=C(C)/C=C/C2=C(C)C(=O)CCC2(C)C)C(C)(C)CCC1=O`, for which the Potency result is “inactive”.

In the case of `Cc1ccccc1`, the Potency result is “inactive”.

As to `C=CCSSSCC=C`, the Potency result is “inactive”.

Turning to `Cc1cn([C@H]2C[C@H](O)[C@@H](CO)O2)c(=O)[nH]c1=O`, the Potency result is “inactive”.

`CCC(=O)NCCC1CCc2ccc3c(c21)CCO3` (stereo not given): the Potency result is “inactive”.

Consider `CC(C)(C)C(=O)OCOC(=O)[C@@H]1N2C(=O)[C@@H](N=CN3CCCCCC3)[C@H]2SC1(C)C`, for which the Potency entry is “inactive”.

`COC(F)(F)C(Cl)Cl`: the Potency result is “inactive”.

Turning to `CC1=CCC(C(C)(C)O)CC1` (stereo not given), the Potency entry is “inactive”.

Turning to `CCN(CC)Cc1cc(Nc2ccnc3cc(Cl)ccc23)ccc1O`, the Potency entry is “inactive”.

As for `C[C@]12O[C@H](C[C@]1(O)CO)n1c3ccccc3c3c4c(c5c6ccccc6n2c5c31)CNC4=O`, the Potency result is “inactive”.

Consider `CCCCC(C)(O)C/C=C/[C@H]1[C@H](O)CC(=O)[C@@H]1CCCCCCC(=O)OC` (stereo not given in full), for which the Potency entry was “inactive”.

Take `CCOc1ccc(N=Nc2ccc(N)cc2N)cc1`: the Potency is 0.203 µM (active).

In the case of `Nc1c(Br)cc(Br)cc1CNC1CCC(O)CC1` (stereo not given), the Potency entry is “inactive”.

Take `COC(=O)CCC(=O)CN`: the Potency result is “inactive”.

As to `Nc1c(N=Nc2ccc(-c3ccc(N=Nc4cc(S(=O)(=O)O)c5ccccc5c4N)cc3)cc2)cc(S(=O)(=O)O)c2ccccc12`, the Potency is 32.2 µM (active).

Take `CC(=O)N[C@@H](CC(=O)O)C(=O)N[C@@H](CCC(=O)O)C(=O)O` (Ac-Asp-Glu-OH): the Potency result is “inactive”.

For `COCC(=O)Nc1cc(Sc2ccccc2)ccc1N=C(NC(=O)OC)NC(=O)OC`, the Potency entry is “inactive”.

As to `C[C@@H]1CCC2[C@@H](C)[C@@H](O)O[C@@H]3O[C@@]4(C)CC[C@@H]1[C@@]23OO4` (stereo not given in full), the Potency entry was “inactive”.
